Source: PubChem BioAssay (NCI)
Several values for one entry are separate records, joined by “and”; a condition that tells them apart may be missing. Equal entries are not always repeated. Compounds without any hit were thinned out: in the full panel of roughly 83,000, 20% have a hit.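 The endpoint reported here, percent growth, reads 100 for growth as untreated, 0 for no net growth and -100 for all cells dead.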 Activity calls are given as the source filed them. How the source made its calls: active means growth percent below 10; inactive means the rest.

The molecules below were run on NCI-H522 lung (assay: NCI-60 one-dose screen, 48 h (100 = growth as untreated, 0 = no growth, -100 = all killed)). Settings: 10 µM unless noted.
For `O=C1CCC(N2C(=O)c3cccc(NCCOCCOCCOCCC(=O)NCCCC(=O)NC(c4ccc5c(c4)OCO5)c4cc(Cl)c5cccnc5c4O)c3C2=O)C(=O)C1` (centres undefined), the growth was 6.82% (active). With `COc1cc(/C=C/C(=O)c2cnn(-c3cc(=O)[nH]c4ccc(C)cc34)c2C)cc(OC)c1OC` the growth was -87.1% (active). `Cc1ccc(C(=O)Nc2cc(-n3cnc(F)c3)cc(C(F)(F)F)c2)cc1C#Cc1cnc2cccnn12` was tested, and the growth was 64.6% (inactive). With `COc1cc(/C=C/C(=O)c2cnn(-c3cc(=O)[nH]c4ccc(Br)cc34)c2C)cc(OC)c1OC` the growth was -89.1% (active). With `CCCCCCCOc1ccc(S(=O)(=O)Nc2ccc(C)c(F)c2C(=O)O)cc1` the growth was 84.3% (inactive). For `C#CCN(C)CCCOc1ccc(N(CC)C(=O)c2cc(C(C)C)c(O)cc2O)cc1Cl`, the growth was -14.9% (active). With `COC(=O)CSC1=C(C)C(=O)C(OC)=C(OC)C1=O` the growth was 72.2% (inactive). `Nc1cccc(-n2c(COc3ccc(I)cc3)nc3ccccc32)c1` was tested, and the growth was 81.5% (inactive) and 107% (inactive). In the case of `O=C(Nc1ccc(F)cc1)Nc1nc2ccc([N+](=O)[O-])cc2s1`, the growth is reported as -23.7% (active). For `CC(=O)Nc1cccc(-n2c(COc3ccc(I)cc3)nc3ccccc32)c1`, the growth was 70.1% (inactive) and 111% (inactive). With `Cc1nc2sccn2c1-c1nnc(SCC(C)C)o1` the growth was 71.5% (inactive). For `COc1ccc2[nH]cc(-c3cc4nc(-c5cn(C)c6ncc(Br)cc56)cc(N)n4n3)c2c1`, the growth was -64.9% (active). `Cc1nn(-c2ccccc2)c2ncn(CC(=O)N/N=C/c3ccccc3O)c(=O)c12` was tested, and the growth was 21% (inactive). In the case of `Cc1ccccc1NC(=O)c1cccc(NC(=O)CCl)c1`, the growth is reported as -71.7% (active). In the case of `O=C1Nc2ccccc2/C1=C\c1ccc(OCC(=O)c2ccc(Br)cc2)cc1`, the growth is reported as 61.4% (inactive). `CN1CCN(C(=O)Oc2cc3c(c4ccccc24)[C@H](CCl)CN3C(=O)c2cc3cc(OCCCN4CCC4)ccc3[nH]2)[C@@H]2CSSC[C@H]21` was tested, and the growth was -51.7% (active). For `O=C(CSc1nc2sc3c(c2c(=O)n1-c1ccc(Cl)cc1)CCCC3)NNC(=O)c1ccc(F)cc1`, the growth was 77.3% (inactive). In the case of `COC(=O)c1cc(C(C)=O)n2c3ccccc3c3ccccc3c12`, the growth is reported as 86.4% (inactive). For `COc1ccc(NC(=O)Nc2nc3ccc([N+](=O)[O-])cc3s2)cc1`, the growth was 1.25% (active). For `CN(C)CCCc1ccc(Nc2cnn(C)c(=O)c2Cl)cc1`, the growth was 96.3% (inactive). With `COc1ccc(NC2=C(I)C(=O)C(C)=C(C)C2=O)cc1` the growth was 18.5% (inactive). For `CN(C(=O)CN1C(=O)/C(=C/c2ccco2)SC1=S)C1CCS(=O)(=O)C1` (centres undefined), the growth was 15.4% (inactive). With `Cc1ccc(C(=O)C[n+]2cccc3c4ccccc4ccc32)cc1` the growth was 22.1% (inactive). `Cc1ccc(/C=C/C(=O)c2ccc(S(=O)(=O)NCCNc3nc(N(C)C)nc(N4CCOCC4)n3)cc2)cc1` was tested, and the growth was 72.3% (inactive). In the case of `C=CCSc1nnc(-c2ccc(-c3nc4ccccc4[nH]3)cc2)o1`, the growth is reported as 70.4% (inactive). For `Cc1ccc(Nc2nnc(-c3c[nH]c4ccccc34)o2)c(C)c1`, the growth was -30.4% (active).

What follows are molecules tested on A549/ATCC NSCLC in the same assay as above. Settings: 10 µM unless noted.
In the case of `COc1ccc(C(=O)c2c(N)c(C#N)cn2-c2ccc([N+](=O)[O-])cc2)cc1`, the growth is reported as 103% (inactive). With `Fc1ccc(F)c(CNc2nc(SCCN3CCOCC3)nc3c2cnn3CC(Cl)c2ccc(Br)cc2)c1` (centres undefined) the growth was 20.9% (inactive). With `COc1ccc(N=Nc2c(N)nn3c(N)c(C#N)c(-c4ccc(F)cc4)nc23)cc1` the growth was 86.8% (inactive). For `COc1cc(CNC(=O)[C@]23CCC(C)(C)CC2C2=CCC4[C@@]5(C)CCC(OC(C)=O)C(C)(C)C5CC[C@@]4(C)[C@]2(C)CC3)ccc1OCc1cn(-c2ccc(Cl)cc2Cl)nn1` (some centres undefined), the growth was 93.1% (inactive). With `C/C(=N\Nc1ccc(C(=O)O)cc1)c1cnn(-c2cc(=O)[nH]c3ccc(C)cc23)c1C` the growth was 104% (inactive). With `N#Cc1cc(-c2ccnc(Nc3ccc(N4CCN(C5COC5)CC4)cc3)n2)ccc1N1CCCC1` the growth was 67.3% (inactive). In the case of `O=C(N/N=C/c1ccc(Cl)cc1)c1ccc(OCc2nc3ccc(Cl)cc3[nH]2)cc1`, the growth is reported as -60.1% (active). For `COc1ccc(-c2nc3ccccc3n2CC(=O)N=Nc2c(O)[nH]c3ccc(Br)cc23)cc1`, the growth was 98.2% (inactive). For `Clc1ccccc1Nc1nnc(-c2c[nH]c3ccccc23)o1`, the growth was 22.1% (inactive). `O=C(NC(=S)N1CCN(c2ncnc3c2cnn3-c2ccccc2)CC1)c1ccc(Br)cc1` was tested, and the growth was 80.6% (inactive). `COc1ccc(/C=C/c2nc3ccccc3n3c(-c4cccc([N+](=O)[O-])c4)nnc23)cc1` was tested, and the growth was -4.88% (active). In the case of `CS(=O)(=O)Nc1cc(-c2ccc3ncnc(Nc4ccc(OCc5cccnc5)c(Cl)c4)c3c2)cnc1Cl`, the growth is reported as 45.6% (inactive). With `O=C1CCC(N2C(=O)c3cccc(NCCOCCOCCOCCC(=O)NCCCC(=O)NC(c4ccc5c(c4)OCO5)c4cc(Cl)c5cccnc5c4O)c3C2=O)C(=O)C1` (centres undefined) the growth was 88.3% (inactive). In the case of `COc1cc(/C=C/C(=O)c2cnn(-c3cc(=O)[nH]c4ccc(C)cc34)c2C)cc(OC)c1OC`, the growth is reported as 6.23% (active). In the case of `Cc1ccc(C(=O)Nc2cc(-n3cnc(F)c3)cc(C(F)(F)F)c2)cc1C#Cc1cnc2cccnn12`, the growth is reported as 66.5% (inactive). For `COc1cc(/C=C/C(=O)c2cnn(-c3cc(=O)[nH]c4ccc(Br)cc34)c2C)cc(OC)c1OC`, the growth was 8.86% (active). `CCCCCCCOc1ccc(S(=O)(=O)Nc2ccc(C)c(F)c2C(=O)O)cc1` was tested, and the growth was 103% (inactive). With `C#CCN(C)CCCOc1ccc(N(CC)C(=O)c2cc(C(C)C)c(O)cc2O)cc1Cl` the growth was 15.9% (inactive). In the case of `COC(=O)CSC1=C(C)C(=O)C(OC)=C(OC)C1=O`, the growth is reported as 90.4% (inactive). With `Nc1cccc(-n2c(COc3ccc(I)cc3)nc3ccccc32)c1` the growth was 104% (inactive). For `O=C(Nc1ccc(F)cc1)Nc1nc2ccc([N+](=O)[O-])cc2s1`, the growth was 6.83% (active). For `CC(=O)Nc1cccc(-n2c(COc3ccc(I)cc3)nc3ccccc32)c1`, the growth was 101% (inactive) and 108% (inactive). With `Cc1nc2sccn2c1-c1nnc(SCC(C)C)o1` the growth was 91.3% (inactive). With `COc1ccc2[nH]cc(-c3cc4nc(-c5cn(C)c6ncc(Br)cc56)cc(N)n4n3)c2c1` the growth was -69.8% (active). `Cc1nn(-c2ccccc2)c2ncn(CC(=O)N/N=C/c3ccccc3O)c(=O)c12` was tested, and the growth was 38.9% (inactive). With `Cc1ccccc1NC(=O)c1cccc(NC(=O)CCl)c1` the growth was 59.1% (inactive). For `O=C1Nc2ccccc2/C1=C\c1ccc(OCC(=O)c2ccc(Br)cc2)cc1`, the growth was 58.4% (inactive). `CN1CCN(C(=O)Oc2cc3c(c4ccccc24)[C@H](CCl)CN3C(=O)c2cc3cc(OCCCN4CCC4)ccc3[nH]2)[C@@H]2CSSC[C@H]21` was tested, and the growth was -2.8% (active). In the case of `O=C(CSc1nc2sc3c(c2c(=O)n1-c1ccc(Cl)cc1)CCCC3)NNC(=O)c1ccc(F)cc1`, the growth is reported as 94.2% (inactive). With `COC(=O)c1cc(C(C)=O)n2c3ccccc3c3ccccc3c12` the growth was 96.9% (inactive). In the case of `COc1ccc(NC(=O)Nc2nc3ccc([N+](=O)[O-])cc3s2)cc1`, the growth is reported as 30.2% (inactive). In the case of `CN(C)CCCc1ccc(Nc2cnn(C)c(=O)c2Cl)cc1`, the growth is reported as 93.8% (inactive). For `COc1ccc(NC2=C(I)C(=O)C(C)=C(C)C2=O)cc1`, the growth was 83.8% (inactive). In the case of `CN(C(=O)CN1C(=O)/C(=C/c2ccco2)SC1=S)C1CCS(=O)(=O)C1` (centres undefined), the growth is reported as 102% (inactive). For `Cc1ccc(C(=O)C[n+]2cccc3c4ccccc4ccc32)cc1`, the growth was 23.8% (inactive). In the case of `Cc1ccc(/C=C/C(=O)c2ccc(S(=O)(=O)NCCNc3nc(N(C)C)nc(N4CCOCC4)n3)cc2)cc1`, the growth is reported as 80.4% (inactive). With `C=CCSc1nnc(-c2ccc(-c3nc4ccccc4[nH]3)cc2)o1` the growth was 73.5% (inactive). With `Cc1ccc(Nc2nnc(-c3c[nH]c4ccccc34)o2)c(C)c1` the growth was 12.6% (inactive).
